Experimental findings from PubChem BioAssay (NCI) are described below.

This is part of a sample that, as a whole, favours compounds with a hit. Of some 83,000 tested, about 20% had one in any assay.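 Treatment: one concentration, 48 hours, 96-well format. Scoring: percent growth, with anything below 10 considered active.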 Values without a mark were called inactive. The source made the active and inactive calls.

Among the test systems are HCT-15 colon; HT29 colon; SNB-75 CNS; SNB-19 CNS; U251 CNS; PC-3 prostate; SK-MEL-5 melanoma; UACC-62 melanoma; LOX IMVI melanoma; SK-MEL-28 melanoma.
Common to all, as to assay: NCI-60 one-dose screen, 48 h (100 = growth as untreated, 0 = no growth, -100 = all killed)
What all share (details): 10 µM unless noted

Take `N#CC1=C(/N=C/c2ccccc2)Oc2c(ccc3ccccc23)C1c1ccccc1` (stereo not given): the growth with HCT-15 colon was 16.6%; in the assay on HT29 colon it was 4.48% (active); in the assay on SNB-75 CNS it was 10.1%; with SNB-19 CNS it was 24.4%; with U251 CNS, 16.9%; in the assay with PC-3 prostate it was 8.32% (active). Besides, the growth in the assay on SK-MEL-5 melanoma is -3.14% (active); in the assay with UACC-62 melanoma, 15.7%; in the assay on LOX IMVI melanoma, 23.9%; in the assay on SK-MEL-28 melanoma, 41.5%.
Regarding `COc1cc(C2CC(c3ccc(Nc4ccnc5cc(Cl)ccc45)cc3)=NN2C=O)cc(OC)c1OC` (stereo not given), the growth in the assay on HCT-15 colon was 48.8%; in the assay with HT29 colon it was -37.3% (active); with SNB-75 CNS, 75.7%; in the assay on SNB-19 CNS, 82%; in the assay on U251 CNS it was 44.6%; in the assay with PC-3 prostate it was 80.6%. Also, the growth in the assay with SK-MEL-5 melanoma was 37.3%; with UACC-62 melanoma, 46.3%; in the assay with LOX IMVI melanoma it was 0.138% (active); in the assay with SK-MEL-28 melanoma, 22.4%.
With `COc1ccc(NC(=O)CSc2nc(C)c(C(C)=O)n2-c2ccc([N+](=O)[O-])cc2)cc1`, the growth in the assay on HCT-15 colon was 85.7%; with HT29 colon it was 90.8%; in the assay with SNB-75 CNS it was 90%; with SNB-19 CNS, 85.9%; with U251 CNS it was 93.8%; in the assay on PC-3 prostate, 85.3%. Further, the growth was 91.5% in the assay with SK-MEL-5 melanoma, 73.1% in the assay on UACC-62 melanoma, 89.7% in the assay on LOX IMVI melanoma and 89.8% in the assay with SK-MEL-28 melanoma.
On to `Cc1cc(NCCCCNc2ccnc3cc(Cl)ccc23)nc(Nc2ccc(C(=O)N3CCCCC3)cc2)n1`, for which the growth in the assay with HCT-15 colon is -31.6% (active); in the assay with HT29 colon, -25.4% (active); in the assay with SNB-75 CNS it was -73.4% (active); with SNB-19 CNS, 25.1%; with U251 CNS, -36.3% (active); with PC-3 prostate it was 12.2%. The growth in the assay on SK-MEL-5 melanoma was -96.5% (active); with UACC-62 melanoma, -57.8% (active); in the assay on LOX IMVI melanoma, -78.3% (active); with SK-MEL-28 melanoma, -76.5% (active).
Regarding `COc1cccc(-c2nc3sccn3c2-c2ccnc(NCCNS(=O)(=O)c3cccc(Cl)c3)c2)c1`, the growth in the assay with HCT-15 colon is 37.8%; in the assay on HT29 colon it was 45.7%; in the assay with SNB-75 CNS, 36.6%; in the assay with SNB-19 CNS, 65%; in the assay on U251 CNS, 58.8%; in the assay with PC-3 prostate, 20.2%. The growth with SK-MEL-5 melanoma was 20.2%; in the assay with UACC-62 melanoma, 12.1%; with LOX IMVI melanoma, 46.7%; in the assay with SK-MEL-28 melanoma, 68.4%.
Consider `COC(=O)c1c2c(c[n+]([O-])c1C)C(=O)C=CC2=O`, for which the growth is 12.4% in the assay with HCT-15 colon; 106% with HT29 colon; 125% in the assay with SNB-75 CNS; 79.8% with SNB-19 CNS; 37.7% in the assay with U251 CNS; 65.8% in the assay on PC-3 prostate. Further, the growth with SK-MEL-5 melanoma is 72%; with UACC-62 melanoma it was 0.925% (active); with LOX IMVI melanoma, 47.3%; in the assay on SK-MEL-28 melanoma, 49%.
On to `Cc1cc(N2CCCC2)nc(NCc2cc(Nc3ccnc4cc(Cl)ccc34)ccc2F)n1`, for which the growth is -74.3% (active) in the assay with HCT-15 colon; -41.6% (active) with HT29 colon; -90.7% (active) in the assay on SNB-75 CNS; 1.18% (active) in the assay on SNB-19 CNS; -89.7% (active) in the assay on U251 CNS; -38.8% (active) in the assay on PC-3 prostate. For the same compound, the growth with SK-MEL-5 melanoma is -98.6% (active); in the assay on UACC-62 melanoma, -77.8% (active); in the assay with LOX IMVI melanoma, -92.9% (active); with SK-MEL-28 melanoma, -71.4% (active).
Take `Cc1ccc(C(=O)COc2cccc(/C=C3\Oc4ccccc4C3=O)c2)cc1`: the growth is 105% in the assay with HCT-15 colon; 114% in the assay with HT29 colon; 104% with SNB-75 CNS; 99.4% in the assay with SNB-19 CNS; 99.7% in the assay with U251 CNS; 101% in the assay with PC-3 prostate. Besides, the growth with SK-MEL-5 melanoma is 123%; with UACC-62 melanoma it was 73.2%; with LOX IMVI melanoma, 104%; with SK-MEL-28 melanoma it was 135%.
Consider `COc1cccc(-c2nn(-c3ccccc3)cc2-c2ccnc(NCCCNC(=O)c3ccccc3)c2)c1`, for which the growth in the assay on HCT-15 colon was 33%; with HT29 colon it was 8.81% (active); in the assay with SNB-75 CNS it was 60.1%; with SNB-19 CNS, 70.4%; in the assay with U251 CNS it was 43.3%; in the assay on PC-3 prostate, 26.2%. Besides, the growth in the assay with SK-MEL-5 melanoma was 5.44% (active); in the assay on UACC-62 melanoma, 33.8%; with LOX IMVI melanoma it was 66.1%; in the assay with SK-MEL-28 melanoma, 67.8%.
Consider `COc1ccc(N=C(c2ccccc2)C2C(=O)c3ccccc3C2=O)cc1`, for which the growth in the assay with HCT-15 colon is 67%; in the assay with HT29 colon, 79.5%; in the assay on SNB-75 CNS, 76.3%; with SNB-19 CNS, 89.5%; in the assay with U251 CNS, 81.8%; in the assay on PC-3 prostate, 32.3%. The growth is 71.4% in the assay with SK-MEL-5 melanoma, 63% in the assay with UACC-62 melanoma, 75.4% in the assay on LOX IMVI melanoma and 74.1% with SK-MEL-28 melanoma.
As to `COc1ccc(-c2cc(-c3cc(OC)ccc3OC)nc(SCC(=O)c3ccccc3)c2C#N)cc1`, the growth in the assay with HCT-15 colon is 109%; in the assay with HT29 colon it was 95%; in the assay on SNB-75 CNS it was 68%; in the assay on SNB-19 CNS it was 107%; in the assay with U251 CNS it was 90.4%; in the assay on PC-3 prostate, 88.3%. In addition, the growth in the assay on SK-MEL-5 melanoma is 98.8%; in the assay on UACC-62 melanoma it was 78.4%; with LOX IMVI melanoma, 92.1%; with SK-MEL-28 melanoma it was 103%.
As for `CCCCCCCCCCCCCCCCCCOc1ccc(CC(=O)OCC[N+]2(C)CCCC2)cc1`, the growth in the assay on HCT-15 colon is 97.8%; in the assay with HT29 colon, 98.6%; with SNB-75 CNS, 106%; with SNB-19 CNS, 90.8%; in the assay on U251 CNS, 85.8%; in the assay on PC-3 prostate, 99.9%. In addition, the growth in the assay on SK-MEL-5 melanoma is 103%; in the assay with UACC-62 melanoma, 96.2%; in the assay with LOX IMVI melanoma it was 42.5%; with SK-MEL-28 melanoma, 106%.
`CC(=O)c1ccc(NCC(=O)Nc2ccccn2)cc1`: the growth in the assay on HCT-15 colon was 109%; with HT29 colon it was 109%; with SNB-75 CNS, 92.7%; in the assay with SNB-19 CNS it was 100%; in the assay with U251 CNS, 102%; in the assay on PC-3 prostate, 96.4%. Moreover, the growth is 99.9% with SK-MEL-5 melanoma, 97% in the assay with UACC-62 melanoma, 101% in the assay with LOX IMVI melanoma and 115% with SK-MEL-28 melanoma.
